Measurements as given in PubChem BioAssay AID1159580 (chemical genetic matrix, 2015).
“And” between values parts separate entries of the source, which are not always exact repeats. Equal entries are not always repeated. The whole screen tested about 5,500 compounds, of which about 2,000 (36%) were called active. About 18% were inconclusive and are not listed. No stated cut-off is given here; in the data, active means normalized growth mostly below about 0.91 (no sharp cut-off); inconclusive means no clear call, values can overlap the other calls; inactive means mostly above about 0.92. The list shows a part of the results.

Assay: chemical genetic growth profiling, strain panel (AID 1159580);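 further: tested at 20 µM; growth read once vehicle control cultures reached saturation at 30 °C; 1 = growth at the plate median or of vehicle wells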
Conditions: S. cerevisiae deletion strains, growth OD
[1] = locus YPL241C, strain CIN2, stronger effect = lower value
[2] = locus YHR030C, strain SLT2, stronger effect = lower value
[3] = locus YHR079C, strain IRE1, stronger effect = lower value
[4] = locus YJL095W, strain BCK1, stronger effect = lower value
[5] = locus YJR066W, strain TOR1, stronger effect = lower value
[6] = locus YLR113W, strain HOG1, stronger effect = lower value
[7] = locus YNL183C, strain NPR1, stronger effect = lower value
[8] = locus YOR231W, strain MKK1, stronger effect = lower value
[9] = locus YPL256C, strain CLN2, stronger effect = lower value

Measured: normalized growth

CCN1CCc2nc(N)oc2CC1
inactive: locus YAL013W, strain DEP1, stronger effect = lower value 1.03 | locus YAL040C, strain CLN3, stronger effect = lower value 0.981 | locus YCL061C, strain MRC1 (second series), stronger effect = lower value 1 | locus YDR363W, strain ESC2, stronger effect = lower value 1.03 | locus YER002W, strain NOP16, stronger effect = lower value 0.993 | locus YMR263W, strain SAP30, stronger effect = lower value 1 | locus YNL175C, strain NOP13, stronger effect = lower value 1.01 | locus YNL197C, strain WHI3, stronger effect = lower value 1.02 | locus YNL224C, strain SQS1, stronger effect = lower value 0.995 | locus YOR083W, strain WHI5 (second series), stronger effect = lower value 0.999 | [1] 0.998

CCCCCCCCCCCCCCCC(=O)OCC(O)[C@H]1OC(=O)C(O)=C1O (stereo partly drawn)
active: [2] 0.804 | [3] 0.83 | [4] 0.823 | [5] 0.777 | [6] 0.724 | [7] 0.703 | [8] 0.834 | [9] 0.763

O=C1O[C@H](C(O)CO)C(O)=C1O (stereo partly drawn)
inactive: locus YAL021C, strain ccr4, stronger effect = lower value 0.975 | locus YAL026C, strain drs2, stronger effect = lower value 0.974 | locus YAL030W, strain snc1, stronger effect = lower value 0.988 | locus YBL061C, strain skt5, stronger effect = lower value 0.984 | locus YBR009C, strain hhf1, stronger effect = lower value 0.992 | locus YBR021W, strain FUR4, stronger effect = lower value 0.976 | locus YBR023C, strain chs3, stronger effect = lower value 0.978 | locus YBR171W, strain sec66, stronger effect = lower value 0.983 | locus YBR229C, strain ROT2, stronger effect = lower value 0.991 | locus YBR231C, strain swc5, stronger effect = lower value 1.01 | locus YBR279W, strain paf1, stronger effect = lower value 0.986 | locus YCL011C, strain gbp2, stronger effect = lower value 0.989 | locus YCL016C, strain dcc1, stronger effect = lower value 0.986 | locus YCL029C, strain bik1, stronger effect = lower value 0.96 | locus YCL061C, strain MRC1, stronger effect = lower value 0.975 | locus YCL069W, strain vba3, stronger effect = lower value 0.997 | locus YCR088W, strain abp1, stronger effect = lower value 0.985 | locus YDL005C, strain med2, stronger effect = lower value 0.983 | locus YDL035C, strain GPR1, stronger effect = lower value 1.03 | locus YDL040C, strain nat1, stronger effect = lower value 0.987 | locus YDL074C, strain BRE1, stronger effect = lower value 0.997 | locus YDL101C, strain DUN1, stronger effect = lower value 0.993 | locus YDL185W, strain tfp1, stronger effect = lower value 0.973 | locus YDL192W, strain arf1, stronger effect = lower value 0.977 | locus YDR001C, strain nth1, stronger effect = lower value 0.99 | locus YDR069C, strain doa4, stronger effect = lower value 0.991 | locus YDR101C, strain arx1, stronger effect = lower value 0.954 | locus YDR137W, strain rgp1, stronger effect = lower value 0.971 | locus YDR159W, strain sac3, stronger effect = lower value 0.984 | locus YDR162C, strain NBP2, stronger effect = lower value 1.01 | locus YDR195W, strain ref2 0.991 | locus YDR297W, strain sur2, stronger effect = lower value 0.992 | locus YDR318W, strain mcm21, stronger effect = lower value 1 | locus YDR334W, strain swr1, stronger effect = lower value 0.979 | locus YDR335W, strain msn5, stronger effect = lower value 0.993 | locus YDR388W, stronger effect = lower value 0.977 | locus YDR392W, strain spt3, stronger effect = lower value 0.916 | locus YDR502C, strain sam2, stronger effect = lower value 0.996 | locus YEL003W, strain gim4, stronger effect = lower value 1 | locus YEL037C, strain rad23, stronger effect = lower value 0.988 | locus YEL061C, strain CIN8 (second series), stronger effect = lower value 0.989 | locus YEL061C, strain CIN8, stronger effect = lower value 1.02 | locus YER015W, strain faa2, stronger effect = lower value 0.971 | locus YER016W, strain bim1, stronger effect = lower value 0.997 | locus YER110C, stronger effect = lower value 0.974 | locus YER111C, strain swi4, stronger effect = lower value 0.983 | locus YER155C, strain BEM2 (second series), stronger effect = lower value 0.992 | locus YER155C, strain BEM2, stronger effect = lower value 0.976 | locus YER167W, strain BCK2, stronger effect = lower value 1 | locus YFR010W, strain ubp6, stronger effect = lower value 0.975 | locus YGL078C, strain dbp3, stronger effect = lower value 0.964 | locus YGL086W, strain mad1, stronger effect = lower value 0.957 | locus YGL167C, strain pmr1, stronger effect = lower value 0.984 | locus YGL173C, strain kem1, stronger effect = lower value 0.982 | locus YGL227W, strain vid30, stronger effect = lower value 0.992 | locus YGL240W, strain doc1, stronger effect = lower value 0.986 | locus YGL248W, strain PDE1, stronger effect = lower value 0.997 | locus YGL253W, strain hxk2, stronger effect = lower value 0.992 | locus YGR135W, strain pre9, stronger effect = lower value 1.01 | locus YGR229C, strain SMI1, stronger effect = lower value 1.01 | locus YGR252W, strain gcn5, stronger effect = lower value 1.06 | locus YHR013C, strain ard1, stronger effect = lower value 0.957 | locus YHR027C, strain rpn1, stronger effect = lower value 1.01 | [2] 0.991 and 0.989 | locus YHR079C, strain IRE1 (second series), stronger effect = lower value 0.984 | [3] 1 | locus YHR094C, strain hxt1, stronger effect = lower value 0.976 | locus YHR129C, strain ARP1, stronger effect = lower value 1 | locus YHR142W, strain chs7, stronger effect = lower value 0.979 | locus YHR200W, strain rpn10, stronger effect = lower value 0.982 | locus YIL066C, strain RNR3, stronger effect = lower value 0.987 | locus YIL073C, strain SPO22, stronger effect = lower value 0.997 | locus YIL125W, strain kgd1, stronger effect = lower value 0.967 | locus YIR030C, strain dcg1, stronger effect = lower value 0.978 | locus YJL092W, strain hpr5, stronger effect = lower value 0.988 | locus YJL095W, strain BCK1 (second series), stronger effect = lower value 0.991 | [4] 1.02 and 0.983 | locus YJL115W, strain asf1, stronger effect = lower value 0.987 | locus YJL129C, strain trk1, stronger effect = lower value 0.992 | locus YJL134W, strain LCB3, stronger effect = lower value 0.987 | locus YJL154C, strain vps35, stronger effect = lower value 1 | locus YJL164C, strain tpk1, stronger effect = lower value 0.969 | locus YJL166W, strain qcr8, stronger effect = lower value 0.97 | locus YJL168C, strain set2, stronger effect = lower value 0.979 | locus YJL187C, strain SWE1 (second series), stronger effect = lower value 0.999 | locus YJL187C, strain SWE1, stronger effect = lower value 0.986 | locus YJR043C, strain POL32, stronger effect = lower value 0.999 | [5] 0.943 | locus YKL009W, strain mrt4, stronger effect = lower value 1.01 | locus YKL068W, stronger effect = lower value 0.992 | locus YKL085W, strain MDH1 (second series), stronger effect = lower value 0.992 | locus YKL085W, strain MDH1, stronger effect = lower value 0.992 | locus YKL160W, strain elf1, stronger effect = lower value 0.971 | locus YKR001C, strain vps1, stronger effect = lower value 0.949 | locus YKR026C, strain gcn3, stronger effect = lower value 0.99 | locus YKR091W, strain srl3, stronger effect = lower value 0.986 | locus YLL001W, strain dnm1, stronger effect = lower value 0.987 | locus YLL026W, stronger effect = lower value 0.998 | locus YLL041C, strain sdh2, stronger effect = lower value 0.988 | locus YLR027C, strain aat2, stronger effect = lower value 0.99 | locus YLR039C, strain RIC1, stronger effect = lower value 1.03 | locus YLR058C, strain SHM2, stronger effect = lower value 1.01 | locus YLR102C, strain apc9, stronger effect = lower value 0.98 | [6] 0.974 | locus YLR221C, strain rsa3, stronger effect = lower value 0.975 | locus YLR258W, strain gsy2, stronger effect = lower value 0.99 | locus YLR262C, strain YPT6 (second series), stronger effect = lower value 0.952 | locus YLR262C, strain YPT6, stronger effect = lower value 1.04 | locus YLR268W, strain sec22, stronger effect = lower value 0.933 | locus YLR320W, strain mms22, stronger effect = lower value 0.975 | locus YLR330W, strain CHS5, stronger effect = lower value 0.99 | locus YLR342W, strain FKS1 (second series), stronger effect = lower value 0.989 | locus YLR342W, strain FKS1, stronger effect = lower value 0.98 | locus YLR357W, strain rsc2, stronger effect = lower value 0.952 | locus YLR370C, strain arc18, stronger effect = lower value 0.986 | locus YLR371W, strain rom2, stronger effect = lower value 0.959 | locus YLR384C, strain iki3, stronger effect = lower value 0.971 | locus YLR418C, strain cdc73, stronger effect = lower value 1.02 | locus YML016C, strain PPZ1, stronger effect = lower value 0.958 | locus YML032C, strain rad52, stronger effect = lower value 1.02 | locus YML120C, strain ndi1, stronger effect = lower value 0.978 | locus YML124C, strain tub3, stronger effect = lower value 0.972 | locus YMR058W, strain fet3, stronger effect = lower value 0.99 | locus YMR078C, strain ctf18, stronger effect = lower value 0.961 | locus YMR125W, strain sto1, stronger effect = lower value 0.979 | locus YMR129W, stronger effect = lower value 0.996 | locus YMR205C, strain PFK2, stronger effect = lower value 0.963 | locus YMR223W, strain ubp8, stronger effect = lower value 0.982 | locus YMR231W, strain pep5, stronger effect = lower value 0.986 | locus YMR307W, strain GAS1, stronger effect = lower value 1.01 | locus YNL067W, strain RPL9B, stronger effect = lower value 1 | locus YNL071W, strain lat1, stronger effect = lower value 0.986 | locus YNL128W, strain TEP1, stronger effect = lower value 0.988 | [7] 0.932 | locus YNL209W, strain ssb2, stronger effect = lower value 0.998 | locus YNL233W, strain BNI4, stronger effect = lower value 0.993 | locus YNL248C, strain rpa49, stronger effect = lower value 0.983 | locus YNL250W, strain rad50, stronger effect = lower value 0.962 | locus YNL271C, strain bni1, stronger effect = lower value 0.966 | locus YNL298W, strain CLA4, stronger effect = lower value 0.979 | locus YNL307C, strain MCK1, stronger effect = lower value 0.965 | locus YNL322C, strain KRE1 (second series), stronger effect = lower value 0.984 | locus YNL322C, strain KRE1, stronger effect = lower value 0.995 | locus YNR049C, strain mso1, stronger effect = lower value 0.986 | locus YNR052C, strain pop2, stronger effect = lower value 0.985 | locus YOL006C, strain TOP1, stronger effect = lower value 0.979 | locus YOL012C, strain htz1 1.07 | locus YOL147C, strain pex11, stronger effect = lower value 0.982 | locus YOR001W, strain rrp6, stronger effect = lower value 0.989 | locus YOR061W, strain CKA2, stronger effect = lower value 0.992 | locus YOR069W, strain VPS5, stronger effect = lower value 0.991 | locus YOR070C, strain gyp1, stronger effect = lower value 0.989 | locus YOR080W, strain dia2, stronger effect = lower value 0.981 | locus YOR083W, strain WHI5, stronger effect = lower value 0.973 | locus YOR106W, strain vam3, stronger effect = lower value 0.962 | locus YOR136W, strain idh2, stronger effect = lower value 0.96 | locus YOR144C, strain elg1, stronger effect = lower value 0.974 | locus YOR184W, strain ser1, stronger effect = lower value 0.991 | [8] 0.965 | locus YOR265W, strain rbl2, stronger effect = lower value 0.984 | locus YOR270C, strain vph1, stronger effect = lower value 0.987 | locus YOR290C, strain snf2, stronger effect = lower value 0.953 | locus YOR316C, strain cot1, stronger effect = lower value 0.976 | locus YPL051W, strain arl3, stronger effect = lower value 0.977 | locus YPL078C, strain atp4, stronger effect = lower value 0.979 | locus YPL106C, strain sse1, stronger effect = lower value 0.93 | locus YPL240C, strain hsp82, stronger effect = lower value 0.995 | [1] 0.993 | [9] 1 | locus YPR119W, strain clb2, stronger effect = lower value 0.976 | locus YPR141C, strain kar3, stronger effect = lower value 0.973 | locus YPR163C, strain tif3, stronger effect = lower value 0.975 | locus YPR167C, strain met16, stronger effect = lower value 0.998 | strain wtn01, stronger effect = lower value 0.932
